# This is a sample that favours compounds with a hit; in the whole collection about 1.3% have one here.
# E coli Lon inh: E. coli protease La inhibition; purified E. coli Lon protease, fluorescence polarization; AID 602123; inhibition, % at 7.94 µM; P0A9M0; 0.42% of 360,000 active; in the data active = inhibition above about 13%, passing the limit was not always enough;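 also: 0% = enzyme with probe and DMSO and 100% = no enzyme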
# GLD-1 TGE inh: GLD-1-TGE RNA interaction inhibition (C. elegans) | inhibition, % at 5.96 µM | Q17339 | 0.44% of 320,000 active | purified GLD-1 + fluorescein TGE RNA, fluorescence polarization;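 active = percent inhibition above a per-plate cutoff, the plate mean of test compounds plus 3 SD, cut at about 30% in these data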;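 also: 0% = DMSO wells with GLD-1 and probe and 100% = wells lacking GLD-1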
# EBV gp42 inh: EBV gp42 inhibition | Q1HVG2 | Fluorescence polarization binding assay, mP read-out | inhibition, % (tested at 21.74 µM) | 0.42% of 220,000 active | AID 1085; in the data active = inhibition above about 50%
# Target sequence (Q1HVG2 whole entry, looked up): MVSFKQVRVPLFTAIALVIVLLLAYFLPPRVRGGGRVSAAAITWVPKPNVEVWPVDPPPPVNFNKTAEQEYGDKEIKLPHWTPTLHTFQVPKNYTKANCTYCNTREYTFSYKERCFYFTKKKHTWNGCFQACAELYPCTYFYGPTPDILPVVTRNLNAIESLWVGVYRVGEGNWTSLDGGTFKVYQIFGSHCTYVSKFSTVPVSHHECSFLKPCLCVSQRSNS
# MEX-5 binding: C. elegans MEX-5 TCR-2 RNA binding activity; AID 1832; MEX-5/FITC-TCR2 RNA binding, fluorescence polarization; active compounds read low; 0.38% of 300,000 active; Q9XUB2; activity score (negative = inhibition of binding), % at 10 µM;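 active = inhibition past about -25% in most replicates, and total fluorescence under double the plate's negative control median, limit read from the data; inconclusive = replicates evenly split on the limit, or fluorescence at least double controls; inactive = too little inhibition in most replicates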;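 also: 0% = DMSO and -100% = 5 µM competing unlabeled TCR2 RNA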
# Bcl-xL primary: Bcl-xL (human) inhibition; Q07817; AID 2129; 0.7% of 320,000 active; inhibition, % at 10.9 µM; GST-Bcl-xL / FITC-Bim BH3 peptide fluorescence polarization;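 active = inhibition above the mean of all tested compounds plus 3 SD, cutoff set per campaign, cut at about 30% in these data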;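 also: 0% = DMSO wells and 100% = unlabeled Bim-BH3 peptide competitor; inhibitors lower millipolarization by displacing the labeled peptide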
# Target sequence (Q07817 whole entry, looked up): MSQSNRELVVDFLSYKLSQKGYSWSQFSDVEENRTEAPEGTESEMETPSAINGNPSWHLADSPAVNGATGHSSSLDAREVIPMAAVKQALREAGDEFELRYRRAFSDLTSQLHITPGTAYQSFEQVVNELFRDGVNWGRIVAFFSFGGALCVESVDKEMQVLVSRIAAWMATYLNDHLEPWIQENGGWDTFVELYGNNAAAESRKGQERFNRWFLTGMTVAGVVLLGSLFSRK
# Active calls of the source: *; i = inactive; ? = inconclusive; nt = no result given.
SMILES,E coli Lon inh,GLD-1 TGE inh,EBV gp42 inh,MEX-5 binding,Bcl-xL primary
CCOC(=O)c1c(NC(=O)C2COc3ccccc3O2)sc2c1CCN(Cc1ccccc1)C2 (stereo unspecified),-4,-16,-8,-5,-1
COc1cc(C(=O)NS(=O)(=O)c2ccccc2C)ccc1Cc1cn(C)c2ccc(NC(=O)OC3CCCC3)cc12,nt,4,7,-8,37*
COc1cccc(CN2CCCC(C(=O)Nc3ccc(-c4cscn4)cc3)C2)c1 (stereo unspecified),-9,nt,nt,1,nt
COc1ccc(C(=O)N/C(=C\c2ccc(SC)cc2)C(=O)NCCCn2ccnc2)cc1OC,-7,-4,nt,nt,nt
CCOC(=O)C(C)N1C(=O)S/C(=C\c2ccc(-c3ccccc3C(=O)O)o2)C1=O (stereo unspecified),-19,-3,nt,-7,31*
O=C(Nc1ccc(Cl)cc1)c1ccc(Br)cc1F,1,-5,5,0,7
O=C(O)C1Nc2ccc(OC(F)(F)F)cc2C2C=CCC12 (stereo unspecified),nt,0,nt,-17,48*
COc1cccc(C2=CC(c3ccc(C)cc3)n3ncnc3N2)c1 (stereo unspecified),nt,57*,22,4,55*
COc1ccc(CN2C(=O)Cc3c2nc(N)c2c(N)nc(N4CCOCC4)c(C#N)c32)cc1,-15,12,10,-9,38*
Cc1ccc(/C=C2\Oc3c(ccc(O)c3CN3CCN(C)CC3)C2=O)cc1,-39,4,-44,?,46*
CCN1CCc2nc3sc(C(=O)Nc4cccnc4Cl)c(N)c3cc2C1,-25,28,nt,-9,46*
Oc1[nH]c2ccccc2c1N=Nc1ccccc1F,i,-143,-231,?,-108
CN(C(=S)NC1=CCS(=O)(=O)C1)C1CCCCC1,-1,4,-24,-1,8
CCOc1cc(C(c2c(C)[nH][nH]c2=O)c2c(C)[nH][nH]c2=O)cc(Cl)c1O,-15,-10,nt,0,4
Cc1cccn2c(=O)c3cc(C(=O)NCC4CCCO4)c(=N)n(CCN4CCOCC4)c3nc12 (stereo unspecified),7,-8,-21,-6,0
Cc1oc2ccc(O)cc2c1C(=O)c1ccccc1,-2,0,nt,-1,-2
Cc1ccccc1NC(=O)CN1C(=O)S/C(=C\c2ccc(-c3cc(C(=O)O)ccc3C)o2)C1=O,-1,nt,-68,-54*,nt
COC(=O)c1ccc(C(=O)OC)c(NC(=S)N2CCC(C(N)=O)CC2)c1,-5,2,-3,1,10
O=C(NNC(=O)c1ccccc1[N+](=O)[O-])c1csc(N2CCOCC2)n1,1,5,nt,-42*,1
COC(=O)C1=C(C)NC2=C(C(=O)CCC2)C1c1ccsc1 (stereo unspecified),nt,nt,5,-3,nt
Cc1ccc(C)c(N2CCN(C(=O)c3cc4ccccn4n3)CC2)c1,9,24,11,-29*,49*
FC(F)(F)c1cccc(N2CCC(N=CN3CCCCCC3)=N2)c1,1,2,-1,1,7
c1coc(-c2nc(-c3ccco3)c(-c3ccco3)nc2-c2ccco2)c1,17*,23,63*,3,80*
CC(C)NC(=O)C1CCN(C2CCN(C(=O)c3scc4c3CCCC4)CC2)CC1,10,0,-2,-1,3
O=S(=O)(NNC(=S)Nc1ccc(S(=O)(=O)Nc2ncccn2)cc1)c1ccc(Br)cc1,12,0,nt,-99*,2
SMILES,E coli Lon inh,GLD-1 TGE inh,EBV gp42 inh,MEX-5 binding,Bcl-xL primary
CCN1CCN(CCCNC(=O)C2CCCN(c3nc4c(C)cc(C)cc4s3)C2)CC1 (stereo unspecified),-4,1,nt,-2,0
Cc1cc(=O)[nH]c(SCCOc2ccc(OC(C)C)cc2)n1,-9,-7,-19,2,3
CNC(=O)c1cc2cc(Br)ccc2s1,14,0,2,-2,3
CN(C)c1ccc(/C=C/c2nc3ccccc3c(=O)[nH]2)cc1,-383,-109,nt,-33*,-1
CCOC(=O)[C@]12CCC=C1N(Cc1ccc3c(c1)OCO3)C(=O)[C@H](CC(=O)NCc1cccs1)C2,1,nt,nt,nt,nt
COc1ccc(Cn2cc3c(-c4ccc(F)cc4)nnc-3c3cc(OC)c(OC)cc32)cc1,-14,0,-41,nt,47*
Cc1ccc(-n2[nH]c(C)c(C=Nc3ccc4[nH]c(=O)[nH]c4c3)c2=O)cc1C,0,15,23,-7,60*
N#C/C(=C/c1ccco1)C(N)=S,-10,17,-3,-1,35*
O=C1CCCc2c1sc1nc3n(c(=O)c21)CCCCC3,-4,-4,-1,1,4
O=C(NC1CCCN(CCc2ccccc2)C1)c1c[nH]c2ccccc12 (stereo unspecified),-5,0,nt,1,-6
CC(C)C(c1nnnn1C1CCCCC1)N1CCc2ccccc2C1 (stereo unspecified),1,5,-30,-4,3
O=C(CNC(=O)C1CCCCC1)NCc1ccco1,3,2,nt,0,0
COc1cccc(N=Cc2c(O)n(-c3cccc(C)n3)c(=O)c3ccccc23)c1,-6,1,5,1,6
Cc1ccc(N(C(=O)Cn2nnc(-c3ccc(C)o3)n2)C(C(=O)NC2CCCC2)c2ccncc2)cc1 (stereo unspecified),-2,-1,nt,-1,6
CCCCOCCCNC(=O)C[C@@H]1C[C@@]2(C(=O)OCC)CCCC=C2N(Cc2ccco2)C1=O,-6,nt,nt,nt,nt
O=c1[nH]c2cc3c(cc2cc1CN(Cc1cccnc1)Cc1nnnn1Cc1ccco1)OCCO3,0,6,-14,-3,34*
COC(=O)CCC(=O)OC1(C)C(=O)C=C2C=C(C3CC3)OC=C2C1=O (stereo unspecified),nt,67*,nt,-42*,54*
COCCN1C(=O)c2oc3cc(C)c(C)cc3c(=O)c2C1c1ccc(O)cc1 (stereo unspecified),-5,6,nt,0,-4
CCC(C)[C@H](NC(=O)[C@@H]1Cc2ccccc2CN1)C(=O)Nc1ccc2c(c1)OCO2 (stereo partly specified),-13,-7,nt,0,5
CCCCC1=CC2=C(c3ccco3)C(=O)C(C)(OC(=O)c3ccc(OC)cc3)C(=O)C2=CN1CCN1CCOCC1 (stereo unspecified),17,41*,-1,-38*,72*
CC(=O)Nc1ccc(-c2ccnc3c2CC(C)(C(=O)NCC2CC2)O3)cc1 (stereo unspecified),-5,nt,nt,nt,nt
Cc1cccc(C)c1N1C(=O)CCC(C)(C)C1=O,3,-3,nt,2,1
CN1/C(=C\C=C2/SC(=S)N(CC(=O)O)C2=O)C(C)(C)c2ccccc21,-313,-38,-138,?,36*
Cc1ccc(/C=C/C2=Cc3c(sc(NC(=O)CSc4n[nH]c(N)n4)c3C#N)C(C)(C)C2)o1,nt,37*,77*,4,54*
Cc1cc(=O)[nH]c(-n2[nH]c3c(c2=O)CCCC3)n1,-19,53*,-1,1,67*
Cc1ccc(NC(=O)CN2C(=O)/C(=C3\SC(=S)N(C4CCS(=O)(=O)C4)C3=O)c3ccccc32)cc1 (stereo unspecified),0,nt,105*,nt,nt

# Screens deposited in PubChem BioAssay by several laboratories.
